# ELG1 DNA repair – inhibitors of ELG1-dependent DNA repair in HEK293T cells; AID 504467; Potency, µM (highest dose often 46.1 µM), for the others: top-dose activity change, negative = inhibition, most hits filed as inhibitors; HEK293T ELG1-luciferase reporter, luminescence, 16 h; DNA damage induced by 5-fluorouridine; hit rate 2.3% among 330,000; further: nearly all actives have a fitted effect of over 55% in size
#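 Reporter activity after DNA damage by 5-fluorouridine is monitored. Compound-treated cells incubate 16 hr at 37 °C, then ONE-Glo is added for 30 min before luminescence reading.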
# Gal4-VP16 FLuc – counter-screen for ROR gamma inhibitors: Gal4-VP16 reporter; Potency, µM (doses to about 53.6 µM), without a hit: top-dose activity, negative = inhibition, most hits filed as inhibitors; Drosophila S2 Gal4-VP16 UAS-luciferase, luminescence, 20 h; hit rate 3.5% among 310,000;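 further: Gal4-VP16 expression switched on by copper sulfate through the metallothionein promoter; nearly all actives have a fitted effect of over 50% in size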
# 12-LOX inh – inhibitors of human 12S-lipoxygenase ALOX12; purified 12hLO, xylenol orange hydroperoxide absorbance; Potency, µM (highest dose often 108 µM), inactives show at the top dose activity change, negative = inhibition, usual class: inhibitors; hit rate 1.1% among 580,000
# Target sequence (P18054 whole entry, looked up): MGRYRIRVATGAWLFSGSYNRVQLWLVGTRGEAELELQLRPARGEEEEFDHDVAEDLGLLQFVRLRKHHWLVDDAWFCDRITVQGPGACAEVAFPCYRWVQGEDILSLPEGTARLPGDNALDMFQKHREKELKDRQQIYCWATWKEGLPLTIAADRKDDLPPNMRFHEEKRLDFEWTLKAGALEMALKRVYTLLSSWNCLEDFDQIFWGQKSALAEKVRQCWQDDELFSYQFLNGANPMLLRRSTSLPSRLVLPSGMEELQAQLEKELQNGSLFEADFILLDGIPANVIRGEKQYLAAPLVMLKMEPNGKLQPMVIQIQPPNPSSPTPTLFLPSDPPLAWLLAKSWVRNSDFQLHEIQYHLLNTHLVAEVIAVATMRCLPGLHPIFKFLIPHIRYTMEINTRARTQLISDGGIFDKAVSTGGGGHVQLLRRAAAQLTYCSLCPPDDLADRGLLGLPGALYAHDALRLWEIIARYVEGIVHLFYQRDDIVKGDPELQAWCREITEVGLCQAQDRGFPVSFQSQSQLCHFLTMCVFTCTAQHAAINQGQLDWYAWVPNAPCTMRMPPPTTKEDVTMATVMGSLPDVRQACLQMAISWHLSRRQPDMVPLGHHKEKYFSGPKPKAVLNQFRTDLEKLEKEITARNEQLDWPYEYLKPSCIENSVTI
#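 Purified human 12hLO at 150 nM in 25 mM Hepes, 0.01% Triton X-100, pH 7.0, preincubated 15 min at room temperature with compound. Reaction started with 40 uM arachidonic acid, 30 min at room temperature. Hydroperoxide measured by Fe-xylenol orange, 573/405 nm absorbance ratio.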
# RORgamma inh – inhibitors of mouse ROR gamma transcriptional activity | P51450 | Drosophila S2 Gal4-RORgamma UAS-luciferase reporter, 20 h | Potency, µM (titrated, usually from 53.6 µM), inactives show top-dose activity change, negative = inhibition, actives largely listed as inhibitors | hit rate 5.4% among 310,000 | AID 2551; further: nearly all actives have a fitted effect of over 60% in size
#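 Drosophila S2 cells stably expressing Gal4-DBD/mouse RORγ fusion under metallothionein promoter plus UAS-luciferase; compound 1 h, then 700 uM CuSO4 induction for 20 h at ambient temperature; inhibition read as reduced luminescence.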
# TDP1 cell CPT – DT40-hTDP1 cell growth loss with CPT. AID 686979. chicken DT40 Tdp1-/-;hTDP1 cells + 20 nM CPT, ATP luminescence, 48 h. hit rate 12% among 420,000. Potency, µM (top dose mostly 46.2 µM), without a hit: at the highest dose activity change, negative = growth inhibition, usual class: inhibitors; further: nearly all actives have a fitted effect of over 55% in size
#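 Chicken DT40 Tdp1-/- cells stably complemented with human TDP1 were seeded at 400 cells/well in medium containing 20 nM camptothecin, exposed to pin-transferred compounds, and grown at 37 °C for at least 48 hr. Viability was read as ATP luminescence.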
# DT40 TDP1 no CPT – qHTS for Inhibitors of human tyrosyl-DNA phosphodiesterase 1 (TDP1): qHTS in cells in absence of CPT; DT40 Tdp1-/- hTDP1 cells, no CPT, ATP luminescence, 48 h; Potency, µM (series often up to 46.2 µM), for inactives: at the top dose activity change, negative = growth inhibition, usual class: inhibitors; hit rate 15% among 420,000; further: nearly all actives have a fitted effect of over 55% in size
#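 Chicken DT40 Tdp1-/- cells stably complemented with human TDP1 were seeded at 400 cells/well with DMSO in place of 20 nM camptothecin. After compound pinning, cells grew at least 48 hr at 37 °C; viability read by CellTiter-Glo luminescence.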
# Active calls of the source: *; ? = inconclusive; . = no result shown; [ ] = dose if it differs, or a comment. Most compounds without a hit are left out; they make up all but 15% or so of the library. The call rests on the fitted dose curve; in most records, active means well fitted curve in the direction sought with a large enough effect; inconclusive means small, poorly fitted or top-dose-only effect, or another doubt; inactive means no such curve, though single readings can be large; an effect the other way counts as inactive or inconclusive. On the % scale 0 is the no-effect control and ±100 the full control effect; potency means the concentration at half of the fitted maximal effect.
SMILES,ELG1 DNA repair,Gal4-VP16 FLuc,12-LOX inh,RORgamma inh,TDP1 cell CPT,DT40 TDP1 no CPT
CCNc1c(NC(=O)NCC2CCCO2)c(=O)oc2ccccc12 (stereo not drawn),.,.,-24%,.,.,.
CSc1c(C#N)sc(=S)n1-c1ccc(C)cc1,15%,-14%,-15%,24%,7%,-29%
Cc1cc(C)cc(Nc2cc(=O)n(C3CCCCC3)c(=O)[nH]2)c1,?,?,-2%,-3%,?,18µM*
Cc1ccc(/C=N/O)o1,.,.,-1%,.,.,.
CC(O)(c1cccc(F)c1)c1nc(-c2cnc3ccccc3c2)cs1 (stereo not drawn),.,.,-20%,.,15µM*,13µM*
COc1cccc(N(C(=O)Cn2nnc(-c3ccc(Cl)cc3)n2)C(C(=O)NCC2CCCO2)c2ccc(C)cc2)c1 (stereo not drawn),14%,2%,-5%,-15%,16µM*,21µM*
COc1ccc(-c2cccc(NS(=O)(=O)c3ccccc3[N+](=O)[O-])c2)nn1,15%,.,2%,.,-16%,-24%
CN1CCN(c2ncnc3ccc(-c4ccccc4Cl)cc23)CC1,.,?,-12%,33%,16µM*,21µM*
N#Cc1c(-c2cccs2)cc(-c2cccs2)[nH]c1=O,4%,-10%,0%,-37%,-10%,-6%
Cc1ccc(C)c(NC(NC(=O)c2ccc(C(C)(C)C)cc2)C(Cl)(Cl)Cl)c1 (stereo not drawn),.,.,-3%,.,.,.
COCc1nnc(NC(=O)CSCc2ccccc2)s1,23%,-17%,?,11µM*,-1%,5%
Cc1cc(C(=O)N/N=C\c2cc(C(C)(C)C)ccc2O)n[nH]1,-1%,5.6µM*,.,2.2µM*,21µM*,3.3µM*
COC(=O)c1c[nH]c(=S)n1Cc1ccccc1,.,.,?,.,7%,-8%
CCC1(O)CCC12CCN(C(=O)c1ccsc1)CC2 (stereo not drawn),.,.,12%,.,.,.
CCCSc1ncc(Cl)c(C(=O)Nc2c(C(=O)Nc3ccc(OC)cc3)oc3ccccc23)n1,.,.,-19%,.,?,?
CC(C)(C)C(=O)N1CCN(c2nc3ccccc3o2)CC1,-18%,5%,7%,17%,3%,-21%
CCOc1cc(/C=C2\C(=O)N(CCc3ccc(OC)c(OC)c3)C(C)=C2C(=O)OC)ccc1O,1.6µM*,?,?,?,?,23µM*
Cc1cccc(-n2ncc3c2ncn2nc(-c4ccco4)nc32)c1,.,.,-8%,.,.,.
N#Cc1nc(/C=C/c2cccs2)oc1NCCCn1ccnc1,.,.,-3%,.,.,.
CN1CCN(C(C)(C)CNC(=S)Nc2ccc(Cl)cc2Cl)CC1,.,.,0%,.,.,.
CCCCNC(=O)c1nc(C2CCN(S(=O)(=O)c3c(F)cccc3F)CC2)oc1-c1ccccc1,.,.,-1%,.,9.2µM*,18µM*
CC1CN(c2ccc(Cl)cc2)C(=O)CN1C(=O)CCn1cccc1 (stereo not drawn),.,.,-13%,.,.,.
Cc1cc(Cl)ccc1NNC(=O)c1c(C)noc1C,-3%,0%,32µM*,-13%,-1%,-22%
O=C(c1ccccc1)c1ccc(-c2ccc(O)cc2)cc1,?,18µM*,10%,3.5µM*,-1%,-27%
Cc1c(N=Nc2ccc(O)cc2)c(=O)n(-c2ccccc2)n1C,-2%,1%,8%,-7%,3%,3%
SMILES,ELG1 DNA repair,Gal4-VP16 FLuc,12-LOX inh,RORgamma inh,TDP1 cell CPT,DT40 TDP1 no CPT
O=C(CCCn1ncn2c(cc3occc32)c1=O)N1CCc2ccccc2C1,-14%,-11%,-9%,?,-8%,-13%
c1nc(NCCN2CCOCC2)c2cc(-c3ccc4c(c3)OCO4)ccc2n1,.,4%,-30%,31%,?,?
c1ccc(C2CC(c3ccccc3)n3ncnc3N2)cc1 (stereo not drawn),5%,-4%,25%,-24%,-13%,-12%
CN1CCN(C(=O)c2ccc(S(=O)(=O)N(C)c3ccccc3)cc2)CC1,.,.,14%,.,-15%,0%
Cc1ccc(C(=O)CC2(O)C(=O)N(CCc3ccccc3)c3ccc(Cl)cc32)cc1 (stereo not drawn),.,.,?,.,21µM*,23µM*
O=c1[nH]c(SCCOc2cccc3ccccc23)nc2ccccc12,-7%,13%,-6%,7%,?,7.3µM*
COCOc1cccc(CN2CCC2(C)C(=O)Nc2ccc(OC)c(OC)c2)c1 (stereo not drawn),.,.,5%,.,16µM*,23µM*
CC1c2ccsc2CCN1C(=O)c1nn(C)c(=O)c2ccccc12 (stereo not drawn),.,.,9%,.,.,.
CC(=O)N1c2ccc(S(=O)(=O)NCCC(=O)NC3CCCC(C)C3C)cc2CC1C (stereo not drawn),9.2µM*,-8%,7%,37%,-45%,?
COc1ccc(C/C(O)=C(\C#N)c2nc3ccccc3[nH]2)cc1OC,?,-20%,-2%,11µM*,-21%,-14%
CCOc1ccc(Cl)cc1/C=C1/C(=O)ON=C1C,2%,3%,?,2%,?,?
CN(C)c1ccc(CNC(=O)C2(C)Cc3c(-c4cccc(C(F)(F)F)c4)ccnc3O2)cc1 (stereo not drawn),.,.,?,.,16µM*,?
Cc1ccc(Cl)cc1NC(=O)C1CCCN1S(=O)(=O)c1ccc(-c2ccc(=O)[nH]n2)s1 (stereo not drawn),-26%,?,-8%,0%,-25%,15µM*
COCCOCc1nc(C2CCN(C(=O)NCCc3ccccc3)CC2)no1,.,.,36%,.,.,.
CCN(CC)CCCNC(=O)c1ccc2c(Cl)c3c(nc2c1)CCCC3,0%,-3%,-18%,-26%,26µM*,16µM*
CCOC(=O)[C@]12CCC=C1N(Cc1ccccc1)C(=O)[C@H](CC(=O)NCc1ccccc1)C2,.,.,?,.,?,16µM*
COc1ccc(-c2ccc(NS(=O)(=O)c3ccccc3)cc2)nn1,.,.,-2%,.,?,15µM*
O=C(NC1CCCCC1)N1Cc2[nH]cnc2C[C@H]1c1nc(-c2ccc3ccccc3c2)no1,.,.,10µM*,.,.,.
COc1ccc(-c2csc3ncnc(Nc4ccc(OC)cc4OC)c23)cc1,.,.,-3%,.,4.1µM*,?
COc1ccc(C)cc1NC(=O)CSc1nc2ccccc2nc1N1CCCCC1,?,-15%,9%,?,?,?

# Bioassay records: PubChem BioAssay, National Center for Advancing Translational Sciences (NCATS)
